Bioassay records deposited in PubChem BioAssay by National Center for Advancing Translational Sciences (NCATS).
The list is not random: actives were taken first. Their share in the collection is about 17%.
TDP1 cell CPT: qHTS for Inhibitors of human tyrosyl-DNA phosphodiesterase 1 (TDP1): qHTS in cells in presence of CPT; AID 686979, 2013; chicken DT40 Tdp1-/-;hTDP1 cells + 20 nM CPT, ATP luminescence, 48 h; Potency, µM (highest dose often 46.2 µM), hits mostly inhibitors; 12% of 420,000 active; further: nearly all actives have a fitted effect of over 55% in size
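Cell growth measured by CellTiter-Glo luminescence after a minimum 48 h, 37 C compound exposure with 20 nM CPT in Tdp1-knockout DT40 cells stably expressing hTDP1, seeded 400/well; qHTS titration format.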
TDP1 inh: qHTS Assay for Inhibitors of Tyrosyl-DNA Phosphodiesterase (TDP1). Tyrosyl-DNA phosphodiesterase 1 (Homo sapiens), Q9NUW8. 0.28% of 350,000 active. Potency, µM (top dose mostly 130 µM), usual class: inhibitors. recombinant TDP1, AlphaScreen DNA substrate cleavage; further: nearly all actives have a fitted effect of over 40% in size
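Here, a 5' biotin and 3' phosphotyrosine-FITC DNA oligonucleotide reports Tdp1 activity: intact substrate bridges AlphaScreen beads, while cleavage leaves a 3' phosphate and drops signal. All incubations at room temperature.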
DT40 TDP1 no CPT: qHTS for Inhibitors of human tyrosyl-DNA phosphodiesterase 1 (TDP1): qHTS in cells in absence of CPT. DT40 Tdp1-/- hTDP1 cells, no CPT, ATP luminescence, 48 h. 15% of 420,000 active. Potency, µM (titrated, usually from 46.2 µM), hits mostly inhibitors; further: nearly all actives have a fitted effect of over 55% in size
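Stably hTDP1-transfected Tdp1-null chicken DT40 cells were treated with library compounds minus camptothecin and grown for at least 48 hr at 37 °C, after which cellular ATP was quantified by luminescence.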
ClpP mod: qHTS Assay for Activators of ClpP | ATP-dependent Clp protease proteolytic subunit (Bacillus subtilis (strain 168)), P80244 | purified B. subtilis ClpP, FRET peptide cleavage, 20 min | Potency, µM (series often up to 57.5 µM) | 1.9% of 340,000 active; active means well fitted falling curve with a large enough effect; inconclusive means small, poorly fitted or top-dose-only effect; inactive means no such curve, though single readings can be large or run the other way; further: the source files actives as falling curves though it sought activators and does not explain the sign; nearly all actives have a fitted effect of over 65% in size
Target sequence (P80244 whole entry, looked up): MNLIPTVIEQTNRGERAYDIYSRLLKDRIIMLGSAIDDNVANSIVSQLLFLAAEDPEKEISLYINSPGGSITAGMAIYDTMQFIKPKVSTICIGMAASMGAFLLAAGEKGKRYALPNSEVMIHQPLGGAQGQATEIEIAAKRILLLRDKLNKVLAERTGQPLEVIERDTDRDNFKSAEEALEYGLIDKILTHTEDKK
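ClpP 10 microg/mL final, pH 8 Tris/KCl buffer with BSA, glycerol, Tween-20; compound pinned in; FRET-FV substrate; RT 20 min; Ex320/Em430; ΔFRET vs ADEP 5.8 microM, DMSO, no enzyme.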
Numbers stand for hits; ! = a repeat was not active; [ ] = another dose, or the depositor's remark. Unless noted, the call rests on the fitted dose curve; in most records, active means well fitted curve in the direction sought with a large enough effect; inconclusive means small, poorly fitted or top-dose-only effect, or another doubt; inactive means no such curve, though single readings can be large; an effect the other way counts as inactive or inconclusive.

What do the screens show for `CC(=O)N1CCc2c(sc3c2c(=O)n(Cc2ccccc2)c(=O)n3Cc2ccccc2Cl)C1`?
TDP1 cell CPT: inconclusive; TDP1 inh: inactive; DT40 TDP1 no CPT: 23.1µM; ClpP mod: inactive

What do the screens show for `Cn1c(C(=O)N2CCN(c3ccc([N+](=O)[O-])cc3)CC2)cc2c(=O)[nH]c3ccccc3c21`?
TDP1 cell CPT: inconclusive; TDP1 inh: inactive; DT40 TDP1 no CPT: 12µM

How did C[C@@H]1CN([C@H](C)CO)S(=O)(=O)c2ccc(-c3ccc(C#N)cc3)cc2O[C@H]1CN(C)C(=O)Nc1cc(F)ccc1F do in these assays?
TDP1 cell CPT: 6.51µM; DT40 TDP1 no CPT: 2.31µM; ClpP mod: inactive

Results for COc1ccc(-c2cc(NC=O)c3ncc(-c4ccc(C(C)=O)cc4)n3c2)cn1 ?
TDP1 cell CPT: 5.2µM; DT40 TDP1 no CPT: 7.3µM; ClpP mod: inactive

How did CCCCCCSc1ccc([C@H]2N[C@@](C)(C(=O)OC)[C@H]3C(=O)N(CC)C(=O)[C@@H]23)cc1 do in these assays?
TDP1 cell CPT: 23µM; TDP1 inh: inactive; DT40 TDP1 no CPT: 18µM; ClpP mod: inactive

How did Cc1[nH]c2ccccc2c1C(=O)/C=C\c1ccccc1Cl do in these assays?
TDP1 cell CPT: 20.6µM; TDP1 inh: inactive; DT40 TDP1 no CPT: inconclusive; ClpP mod: inactive

How did Cc1nn(-c2ccccc2)c(C)c1NC(=O)COc1ccccc1C#N do in these assays?
TDP1 cell CPT: inconclusive; DT40 TDP1 no CPT: inactive; ClpP mod: inactive

What do the screens show for `COc1ccc(CC(=O)Nc2ccc(-c3cn4ccccc4n3)cc2)cc1OC`?
TDP1 cell CPT: inactive; TDP1 inh: inactive; DT40 TDP1 no CPT: inactive; ClpP mod: inconclusive

How did COc1ccc(C)cc1N(CC(=O)O)S(=O)(=O)c1ccc(C)cc1 do in these assays?
TDP1 cell CPT: inactive; TDP1 inh: inactive; DT40 TDP1 no CPT: inactive; ClpP mod: inactive

How did COc1ccc([C@H]2N[C@]3(CCCN(Cc4ccco4)C3=O)[C@H]3C(=O)N(Cc4ccccc4)C(=O)[C@@H]23)cc1 do in these assays?
TDP1 cell CPT: inactive; DT40 TDP1 no CPT: inactive; ClpP mod: inactive

How did O=C(COC(=O)CC1c2ccccc2CCN1S(=O)(=O)c1ccc(F)cc1)Nc1ccccc1 (centres undefined) do in these assays?
TDP1 cell CPT: inconclusive; TDP1 inh: inactive; DT40 TDP1 no CPT: inconclusive; ClpP mod: inactive

Results for COc1ccc2c(c1)Cc1sc(NC(=O)c3ccc(Cl)cc3)nc1-2 ?
TDP1 cell CPT: 21µM; TDP1 inh: inactive; DT40 TDP1 no CPT: 13µM; ClpP mod: inactive

What do the screens show for `CCOC(=O)c1sc(=S)n(C)c1NC(=O)c1ccccc1`?
TDP1 cell CPT: inconclusive; TDP1 inh: inactive; DT40 TDP1 no CPT: 21µM; ClpP mod: inactive

Results for CN1Cc2c(C(=O)OC(C)(C)C)ncn2-c2ccsc2C1=O ?
TDP1 cell CPT: inactive; TDP1 inh: inactive; DT40 TDP1 no CPT: inactive

How did Cc1nn2c(NCc3ccccn3)c3c(nc2c1-c1ccccc1)CCC3 do in these assays?
TDP1 cell CPT: 2.6µM; DT40 TDP1 no CPT: 4.6µM

How did CN(Cc1cccnc1)Cc1cn(C)nc1-c1cccc(Cl)c1 do in these assays?
TDP1 cell CPT: inconclusive; TDP1 inh: inactive; DT40 TDP1 no CPT: 15.8µM!; ClpP mod: inactive

What do the screens show for `C=C1C(=O)O[C@H]2C[C@]3(C)C([C@@H](OC(=O)/C(C)=C/C)[C@H]12)[C@](C)(O)CC[C@H]3O` (some centres undefined)?
TDP1 cell CPT: 15µM; DT40 TDP1 no CPT: 8.2µM; ClpP mod: inactive

Results for COc1ccc(-c2cc(C(=O)Nc3cccc(S(=O)(=O)NCc4ccco4)c3)c3ccccc3n2)cc1OC ?
TDP1 cell CPT: 10µM; TDP1 inh: inactive; DT40 TDP1 no CPT: 6.5µM; ClpP mod: inactive

What do the screens show for `S=C(NC1CCCC1)N1CCN(c2ccccn2)CC1`?
TDP1 cell CPT: inactive; TDP1 inh: inactive; DT40 TDP1 no CPT: inconclusive; ClpP mod: inconclusive

What do the screens show for `CCc1ccccc1N1C(=O)CN(Cc2cc(OC)c(OC)c(OC)c2)C1=S`?
TDP1 cell CPT: inconclusive; DT40 TDP1 no CPT: 21µM

How did CC(C)C(NC(=O)c1ccccc1)C(=O)N1CCN(C/C=C/c2ccccc2)CC1 (centres undefined) do in these assays?
TDP1 cell CPT: inconclusive; TDP1 inh: inactive; DT40 TDP1 no CPT: inconclusive; ClpP mod: inactive

Results for CCc1nc2c(OCc3ccc(C(F)(F)F)cc3)cccn2c1N(C=O)Cc1ccc(OC)cc1 ?
TDP1 cell CPT: 21µM; DT40 TDP1 no CPT: 16µM; ClpP mod: inactive

Results for COc1ccc(C2C(C#N)=C(C)NC3=C2C(=O)CC(C)(C)C3)cc1 (centres undefined) ?
TDP1 cell CPT: inactive; TDP1 inh: inactive; DT40 TDP1 no CPT: inactive; ClpP mod: 28.2µM

How did COc1ccc(C2C(C(C)=O)=C(C)N=c3s/c(=C\c4ccco4)c(=O)n32)c(OC)c1 (centres undefined) do in these assays?
TDP1 cell CPT: 8.2µM; TDP1 inh: inactive; DT40 TDP1 no CPT: inactive; ClpP mod: inactive

What do the screens show for `COc1cccc(C2c3[nH]c4ccccc4c3CCN2C(=O)c2ccccc2F)c1OC` (centres undefined)?
TDP1 cell CPT: inconclusive; TDP1 inh: inactive; DT40 TDP1 no CPT: inactive; ClpP mod: inactive

What do the screens show for `Cc1cc(OCCOCC[N+](C)(C)Cc2ccccc2)ccc1C(C)(C)CC(C)(C)C`?
TDP1 cell CPT: 1.2µM; DT40 TDP1 no CPT: 1.1µM

Results for COc1ccc(-c2nc(C#N)c(N3CC(C)OC(C)C3)o2)cc1OC (centres undefined) ?
TDP1 cell CPT: inactive; TDP1 inh: inactive; DT40 TDP1 no CPT: inactive; ClpP mod: 0.71µM

How did COc1ccccc1Cc1c(C(C)(C)C)nc2c3ccccc3ccn12 do in these assays?
TDP1 cell CPT: 3.3µM; DT40 TDP1 no CPT: 2.6µM; ClpP mod: inactive

Results for N#Cc1ccc(NS(=O)(=O)c2ccc3c(c2)CCC(=O)N3)cc1 ?
TDP1 inh: inactive

Results for COc1ccc(-c2cc(C(=O)Nc3ccn(Cc4ccc(C)cc4)n3)no2)cc1OC ?
TDP1 cell CPT: inactive; TDP1 inh: inactive; DT40 TDP1 no CPT: inactive; ClpP mod: inactive

Results for Cc1nn(-c2ccccc2)c(C)c1NC(=O)COc1ccc2ccccc2c1 ?
TDP1 cell CPT: 16µM; TDP1 inh: inactive; DT40 TDP1 no CPT: 18µM; ClpP mod: inactive

How did Cc1ccc2c(c1)N(CCCC(=O)NCc1cccc(F)c1)C(=O)CO2 do in these assays?
TDP1 cell CPT: inconclusive; TDP1 inh: inactive; DT40 TDP1 no CPT: inconclusive; ClpP mod: inactive

How did Cc1cc(SCC(=O)N/N=C/c2ccc(O)cc2O)nc2ccccc12 do in these assays?
TDP1 cell CPT: inconclusive; DT40 TDP1 no CPT: 4.1µM

Results for CCCNC(=O)CN1C(=O)NC(CC)(c2ccc(F)cc2)C1=O (centres undefined) ?
TDP1 cell CPT: inactive; TDP1 inh: inactive; DT40 TDP1 no CPT: inactive
